# Assay outcomes deposited in PubChem BioAssay by The Scripps Research Institute Molecular Screening Center.
# In the library only some 2.4% were active in any assay of this set; here they are far more common.
# PLCg1 inh = PLC-gamma1 enzyme inhibitors, primary screen, biochemical, fluorescence, purified enzyme | inhibition, % at 12.2 µM | actives 0.84% (n = 370,000) | fluorogenic substrate | 1-phosphatidylinositol 4,5-bisphosphate phosphodiesterase gamma-1 (Homo sapiens), P19174; in the data active = inhibition above about 9.5%
# PLC-beta3 inh = human PLC-beta3 inhibitors, primary screen, biochemical, fluorescence; Purified PLC-beta3, fluorogenic substrate; 1-phosphatidylinositol 4,5-bisphosphate phosphodiesterase beta-3 (Homo sapiens), Q01970; actives 0.18% (n = 370,000); inhibition, % at 12.2 µM;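 note: 0% = median of compound wells on plate and 100% = full blocker control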
# UHRF1 MBD2 ctr = UHRF1 methylated DNA binding inhibitors, primary screen, counter-screen for MBD2 inhibitor project, biochemical, TR-FRET, human UHRF1, single concentration. E3 ubiquitin-protein ligase UHRF1 (Homo sapiens), Q96T88. UHRF1 binding to methylated oligo. inhibition, % at 4.4 µM. actives 0.75% (n = 370,000); in the data active = inhibition above about 21%;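 note: UHRF1 SRA domain binding a hemimethylated CpG hairpin DNA probe; 0% = median of test compound wells and 100% = reference inhibitor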
# Target sequence (Q96T88 whole entry, looked up, the tested form may be a part): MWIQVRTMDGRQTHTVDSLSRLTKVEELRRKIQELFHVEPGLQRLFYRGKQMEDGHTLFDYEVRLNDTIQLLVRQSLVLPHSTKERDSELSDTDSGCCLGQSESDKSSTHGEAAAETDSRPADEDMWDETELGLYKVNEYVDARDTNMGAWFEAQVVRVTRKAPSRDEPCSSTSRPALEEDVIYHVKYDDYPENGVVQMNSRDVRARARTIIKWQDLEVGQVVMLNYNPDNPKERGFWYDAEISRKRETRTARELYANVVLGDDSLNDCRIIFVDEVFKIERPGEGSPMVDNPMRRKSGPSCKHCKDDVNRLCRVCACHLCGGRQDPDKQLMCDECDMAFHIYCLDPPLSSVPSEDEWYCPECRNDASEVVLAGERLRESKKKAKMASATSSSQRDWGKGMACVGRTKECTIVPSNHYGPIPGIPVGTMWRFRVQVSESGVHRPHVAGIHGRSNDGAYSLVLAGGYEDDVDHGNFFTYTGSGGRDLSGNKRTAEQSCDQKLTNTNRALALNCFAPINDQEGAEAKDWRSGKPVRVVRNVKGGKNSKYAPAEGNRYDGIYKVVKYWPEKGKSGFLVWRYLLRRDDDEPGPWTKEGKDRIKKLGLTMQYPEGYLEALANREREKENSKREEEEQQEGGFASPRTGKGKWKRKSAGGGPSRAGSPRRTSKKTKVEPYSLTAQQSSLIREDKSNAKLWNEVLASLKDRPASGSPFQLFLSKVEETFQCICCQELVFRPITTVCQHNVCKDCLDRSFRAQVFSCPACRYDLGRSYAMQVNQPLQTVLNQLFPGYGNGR
# LEDGF integ inh = blockers of LEDGF/p75-dependent integrase strand transfer – biochemical, TR-FRET, high throughput, primary screen; HIV-1 integrase (with human LEDGF/p75); actives 0.64% (n = 370,000); TR-FRET IN-LEDGF/p75 DNA integration, Eu/Cy5; inhibition, % at 3.7 µM;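 active = inhibition above the screen-wide mean plus 3 SD, cut at about 13% in these data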;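 note: signal is the Cy5 over europium emission ratio at 671 and 618 nm; 0% = plate median of compound wells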
# MBD2 inh = inhibitors of MBD2 binding to methylated DNA, primary screen, biochemical, TR-FRET, DNA-binding domain, human. Methyl-CpG-binding domain protein 2 (Homo sapiens), Q9UBB5. MBD2 binding to methylated oligonucleotide. inhibition, % at 4.4 µM. actives 0.31% (n = 370,000). AID 686964, 2013; in the data active = inhibition above about 13%
# PLCgamma1 ctr = PLC-gamma1 enzyme inhibitors, counter-screen for PLC-beta3 inhibitor project, biochemical, fluorescence; shares compounds with PLCg1 inh; purified PLC-gamma1, fluorogenic substrate; inhibition, % at 12.3 µM; actives 3.1% (n = 3,300); AID 743258, 2014; in the data active = inhibition above about 9.5%
# PLCbeta3 conf = PLC-beta3 inhibitor confirmation, biochemical, fluorescence, purified enzyme; shares compounds with PLCg1 inh; fluorogenic substrate fluorescence; inhibition, % at 12.3 µM; actives 1% (n = 3,300); AID 743261, 2014
# * = called active by the depositor; · = no result shown. Cut-off read from the data, not from the text of the source, unless noted: active = inhibition above about 11%; inactive = the rest.
SMILES,PLCg1 inh,PLC-beta3 inh,UHRF1 MBD2 ctr,LEDGF integ inh,MBD2 inh,PLCgamma1 ctr,PLCbeta3 conf
NS(=O)(=O)c1ccc(N/N=C/c2ccc[nH]2)c([N+](=O)[O-])c1,12*,3,-14,0,-15,2,7
O=C1OCc2cc(NS(=O)(=O)c3cccs3)ccc21,10*,-1,3,8,9,-2,-6
Cc1cccc(NC(=O)C(=O)NCC2CCCN2S(=O)(=O)c2cccs2)c1 (stereo not drawn),9.5*,-6,2,11,-6,-4,-5
O=C1CCC[C@H]2C[C@H](NCc3ccc(F)cc3)CC[C@]23CCCN13,-1,-3,0,-2,7,·,·
Cn1c(=O)c([N+](=O)[O-])c(N2CCSCC2)c2ccccc21,0,5,-1,0,1,·,·
O=C(Nc1ccc(Cl)cc1F)c1cc(S(=O)(=O)N2CCCCC2)ccc1F,12*,-2,6,-5,-3,-6,-5
CCOP(=O)(OCC)C(NC(=O)Nc1ccccc1)C(N)=O (stereo not drawn),3,11*,2,2,-6,-8,-2
Cc1ccc(NC(=S)NNC(=O)CSc2nnc(SCc3cccc4ccccc34)s2)cc1,-2,-5,-8,7,1,·,·
O=C(c1cccc(C(F)(F)F)c1)N1CCOC12CCN(c1ncc(C(F)(F)F)cc1Cl)CC2,11*,2,4,1,-4,-5,-3
Nc1c(Br)c(=O)[nH]c(=O)n1-c1ccccc1,-2,-2,0,-1,3,·,·
CCOC(=O)Cc1nnc(NC(=O)CCc2ccccc2)s1,11*,-4,4,-2,3,-1,-10
C=CCN(CC#CC(=C)C)Cc1ccc(OC)cc1OC,1,1,1,-2,-3,·,·
O=S1(=O)c2ccccc2-c2c(nnn2CC2CCCCC2)CN1C1CC1,1,0,-1,-3,-4,·,·
CC(C)(C)OC(=O)C[C@@H]1C/C=C\C[C@H](CC(=O)N(CCO)Cc2ccccc2)C(=O)NCCOC1=O,6,17*,8,0,-5,-9,-6
COCC(=O)Nc1cc([N+](=O)[O-])ccc1OC,13*,5,6,-2,8,-3,0
CCn1c(=O)c([N+](=O)[O-])c(N2CCSCC2)c2ccccc21,12*,-5,2,0,-1,-2,-2
O=C(O)/C=C/C(=O)NCc1ccccc1,10*,6,2,2,-8,-6,-3
C=CCN1[C@@H](C)COc2cc(N3CCCC3)ccc2S1(=O)=O,-2,0,1,0,1,·,·
CS(=O)(=O)N1CCN(CC2CC3C=CC2C3)CC1 (stereo not drawn),10.0*,-1,-1,0,2,-3,-1
COC(=O)C1CN(CCc2ccccc2)CCS(=O)(=O)N1Cc1ccc(C(F)(F)F)cc1 (stereo not drawn),-2,-2,-1,-1,3,·,·
Cc1ccc(Nc2nc(Nc3ccc(C)cc3)nc(SC3=NCCS3)n2)cc1,16*,2,1,2,-3,5,3
CCCCn1c(N)c(N(CCOC)C(=O)C2CCN(S(=O)(=O)c3ccc(F)cc3)CC2)c(=O)[nH]c1=O,-4,0,1,5,-7,·,·
O=c1[nH]c(-c2ccccn2)nc2ccccc12,-1,-5,-2,-2,1,·,·
CC12CCC(=O)C=C1CCC1C2C(O)CC2(C)C1CCC2(O)C(=O)CO (stereo not drawn),11*,-2,5,-2,0,-6,1
c1ccc(-c2c[nH]c3cccc(-c4cc5ccccc5o4)c23)cc1,-295,-405,-1,4,-2,·,·
SMILES,PLCg1 inh,PLC-beta3 inh,UHRF1 MBD2 ctr,LEDGF integ inh,MBD2 inh,PLCgamma1 ctr,PLCbeta3 conf
CCN(CC)C(=O)CC[C@@H]1CC[C@]2(CCCN(Cc3cccc4ccccc34)C2)O1,3,3,-4,4,0,·,·
CCCN(C(=O)CCNC(=O)Cn1cnc2ccccc2c1=O)c1cccc(C)c1,11*,-3,6,-8,4,-4,-4
Cc1ccc(CN(Cc2ccc(C)o2)C(=S)NCC(=O)O)cc1,5,3,1,2,2,·,·
COC(=O)C[C@H]1CC[C@@H]2[C@@H](COc3ccc(NC(=O)Nc4ccccc4OC)cc3C(=O)N2C)O1,1,3,-3,-2,-4,·,·
Nc1nonc1C(=O)NCCNCc1ccccc1OCc1ccccc1F,0,-1,-3,0,0,·,·
COC(=O)c1ccc(C(c2c(C)n(C)n(-c3ccccc3)c2=O)c2c(C)n(C)n(-c3ccccc3)c2=O)cc1,12*,9,1,1,-5,2,5
O=C(c1cnc2c(c1)COc1ccc(Cl)cc1-2)c1ccccc1O,12*,2,2,1,1,-25,-24
NC(=O)C1CCN(c2nc(-c3ccc(OCc4ccccc4)cc3)cs2)CC1,8,-4,6,-2,3,·,·
CCOc1cc(NC(=S)NC)c(OCC)cc1NC(=O)c1ccco1,-1,-3,0,-1,-5,·,·
O=C1N=C2SCCN2/C1=C\c1ccccc1Cl,11*,-1,-1,1,0,-8,-6
CC1CCC(NC(=O)CCN2C(=O)C3CC=CCC3C2=O)CC1 (stereo not drawn),12*,0,3,7,3,-2,1
COc1ccc(NC(=O)N2CCCC2C(=O)Nc2cccc(C)c2C)cc1 (stereo not drawn),12*,6,3,2,-7,-4,-3
COC(=O)CSc1nnc2n(-c3ccc(OC)cc3)c(=O)c3c4c(sc3n12)CCCCC4,10*,1,8,0,0,-3,-1
CCOC(=O)Cc1csc(NC(=O)CCc2ccccc2)n1,2,-6,1,-2,5,·,·
